The source of these data is PubChem BioAssay (NCI).

Some test systems named below: DU-145 prostate; K-562 leukemia; MALME-3M melanoma; MDA-MB-231 breast; RXF 393 renal; SF-268 CNS; SF-295 CNS; SF-539 CNS; UACC-257 melanoma; M14 melanoma; HCT-15 colon; HT29 colon; SNB-75 CNS; SNB-19 CNS; U251 CNS; PC-3 prostate; SK-MEL-5 melanoma; UACC-62 melanoma; LOX IMVI melanoma; SK-MEL-28 melanoma.
Holding throughout (assay): NCI-60 one-dose screen, 48 h (100 = growth as untreated, 0 = no growth, -100 = all killed)
Holding throughout (conditions): 10 µM unless noted

Compounds without any hit were thinned out: in the full panel of roughly 83,000, 20% have a hit.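 How to read the values: 0–100, growth inhibition (40 = 60% inhibited); 0, no net growth; -100 to 0, cell death (-40 = 40% of starting cells died; -100 = all dead).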 A number with no mark means an inactive call. Active and inactive are the calls of the source. Rule for the calls: active = growth percent below 10; inactive = the rest.

On to `CCOC(=O)c1cc(-c2ccc([N+](=O)[O-])cc2)n(-c2ccc(C(=O)O)c(O)c2)c1C`, for which the growth in the assay on DU-145 prostate is 88.6%; in the assay on K-562 leukemia, 45.1%; with MALME-3M melanoma it was 80.6%; with MDA-MB-231 breast it was 80.7%; in the assay on RXF 393 renal it was 39%; with SF-268 CNS, 85.8%. The growth in the assay with SF-295 CNS is 69.8%; in the assay with SF-539 CNS, 85.4%; in the assay on UACC-257 melanoma, 46.2%; in the assay on M14 melanoma it was 90%; in the assay with HCT-15 colon, 50.2%; in the assay with HT29 colon, 44.2%. The growth with SNB-75 CNS is 53.5%; in the assay on SNB-19 CNS, 90.7%; in the assay with U251 CNS, 70.9%; in the assay with PC-3 prostate, 23.5%; with SK-MEL-5 melanoma, 52%; with UACC-62 melanoma, 54%. Besides, the growth in the assay with LOX IMVI melanoma is 66.8%; in the assay on SK-MEL-28 melanoma, 90.5%.

Consider `Clc1ccc2c(c1)N(c1ncnc3ccc(-c4cnc5[nH]ncc5c4)cc13)CC2`, for which the growth in the assay on DU-145 prostate was 22.4%; in the assay with K-562 leukemia, 51.1%; with MALME-3M melanoma, 40.2%; in the assay with MDA-MB-231 breast, 27.3%; in the assay with RXF 393 renal, -10.5% (active); in the assay with SF-268 CNS, 35.1%. The growth was 23.1% with SF-295 CNS; 24.9% with SF-539 CNS; 44.3% with UACC-257 melanoma; 43.4% in the assay on M14 melanoma; 25% with HCT-15 colon; 19.3% in the assay on HT29 colon. The growth in the assay on SNB-75 CNS was -16.8% (active); in the assay with SNB-19 CNS, 42.8%; in the assay on U251 CNS it was 39.8%; with PC-3 prostate, 23.8%; in the assay on SK-MEL-5 melanoma it was 46.5%; in the assay with UACC-62 melanoma, 8.23% (active). Moreover, the growth in the assay with LOX IMVI melanoma is 18.4%; in the assay on SK-MEL-28 melanoma, 44.1%.

In the case of `C/C(=C(/c1ccc(Cl)cc1)c1ccc(OCCN2CCCC2)cc1)c1ccc(Cl)cc1`, the growth in the assay on DU-145 prostate was 98.1%; in the assay with K-562 leukemia, 20.3%; in the assay on MALME-3M melanoma, 81.5%; with MDA-MB-231 breast, 94%; with RXF 393 renal, 72%; in the assay on SF-268 CNS it was 91.5%. Moreover, the growth in the assay with SF-295 CNS was 100%; in the assay on SF-539 CNS, 91.8%; with UACC-257 melanoma it was 98.6%; with M14 melanoma it was 75.8%; in the assay with HCT-15 colon, 42.1%; in the assay on HT29 colon, 9.33% (active). Moreover, the growth in the assay with SNB-75 CNS was 115%; with SNB-19 CNS, 85.8%; with U251 CNS, 68.6%; with PC-3 prostate it was 66.4%; in the assay with SK-MEL-5 melanoma, 82.4%; in the assay on UACC-62 melanoma, 93.9%. Moreover, the growth with LOX IMVI melanoma is 78%; with SK-MEL-28 melanoma, 92.8%.

As to `OCc1cccc(-c2ccc3ncc(-c4nc(NC5CC5)ncc4F)n3c2)c1`, the growth was 2.04% (active) with DU-145 prostate; 4.91% (active) in the assay with K-562 leukemia; -69% (active) in the assay on MALME-3M melanoma; -15.6% (active) in the assay with MDA-MB-231 breast; -44.3% (active) in the assay with RXF 393 renal; -24.5% (active) in the assay with SF-268 CNS. The growth in the assay with SF-295 CNS is 4.24% (active); in the assay with SF-539 CNS, -61.2% (active); in the assay on UACC-257 melanoma, -29.9% (active); in the assay on M14 melanoma, -39.4% (active); in the assay on HCT-15 colon, 1.06% (active); in the assay with HT29 colon it was 4.87% (active). The growth was -40.8% (active) with SNB-75 CNS; -0.451% (active) with SNB-19 CNS; -3.8% (active) in the assay on U251 CNS; -10.3% (active) in the assay with PC-3 prostate; -77.2% (active) with SK-MEL-5 melanoma; -84.4% (active) in the assay on UACC-62 melanoma. Also, the growth in the assay with LOX IMVI melanoma was -1.7% (active); in the assay on SK-MEL-28 melanoma, -45.5% (active).

With `COc1ccc(/C=C2\COc3ccc(O)cc3C2=O)c(OC)c1OC`, the growth is 46.2% in the assay with DU-145 prostate; 17.7% with K-562 leukemia; 78.2% in the assay with MALME-3M melanoma; 82.9% in the assay on MDA-MB-231 breast; 111% in the assay with RXF 393 renal; 93.4% in the assay on SF-268 CNS. The growth is 98.3% with SF-295 CNS; 81.6% in the assay with SF-539 CNS; 97.2% with UACC-257 melanoma; 86% in the assay with M14 melanoma; 48.8% in the assay with HCT-15 colon; 68.5% with HT29 colon. Besides, the growth is 83% in the assay on SNB-75 CNS; 80.6% in the assay with SNB-19 CNS; 60.8% in the assay with U251 CNS; 77.1% in the assay on PC-3 prostate; 89.9% in the assay with SK-MEL-5 melanoma; 78.7% in the assay on UACC-62 melanoma. For the same compound, the growth in the assay on LOX IMVI melanoma is 44.3%; with SK-MEL-28 melanoma, 99.2%.

With `COc1ccc(-c2cn(-c3cc(OC)c(OC)c(OC)c3)c(=O)n2C(C)=O)cc1`, the growth in the assay on DU-145 prostate is 106%; with K-562 leukemia, 61.7%; with MALME-3M melanoma it was 90.6%; in the assay with MDA-MB-231 breast, 76.7%; in the assay on RXF 393 renal it was 109%; in the assay on SF-268 CNS it was 107%. The growth in the assay with SF-295 CNS is 78.6%; with SF-539 CNS, 97%; in the assay on UACC-257 melanoma it was 82%; in the assay with M14 melanoma it was 92.6%; in the assay on HCT-15 colon, 90.9%; with HT29 colon it was 85.4%. For the same compound, the growth is 88.3% in the assay with SNB-75 CNS; 92.9% in the assay on SNB-19 CNS; 97.6% in the assay with U251 CNS; 105% in the assay with PC-3 prostate; 94% with SK-MEL-5 melanoma; 84.2% in the assay on UACC-62 melanoma. The growth with LOX IMVI melanoma is 95.5%; in the assay with SK-MEL-28 melanoma, 103%.

In the case of `COC(=O)/C(CCC=C(C)C)=C1\[C@@H](OC(C)=O)C[C@@]2(C)[C@H]1C[C@@H](O)[C@H]1[C@@]3(C)CC[C@H](NCCN)[C@@H](C)[C@@H]3CC[C@@]12C`, the growth with DU-145 prostate is 65.4%; in the assay with K-562 leukemia, -7.67% (active); with MALME-3M melanoma, 89.4%; in the assay with MDA-MB-231 breast it was 93%; in the assay on RXF 393 renal, 57.8%; in the assay with SF-268 CNS it was 76.6%. Besides, the growth in the assay on SF-295 CNS was 98.2%; in the assay with SF-539 CNS, 90.2%; in the assay with UACC-257 melanoma it was 99.7%; in the assay on M14 melanoma, 87%; in the assay on HCT-15 colon it was 55%; in the assay with HT29 colon, 33.5%. Further, the growth with SNB-75 CNS was 73%; in the assay on SNB-19 CNS it was 95.1%; with U251 CNS, 69.1%; in the assay on PC-3 prostate, 59.6%; in the assay on SK-MEL-5 melanoma, 88.3%; in the assay with UACC-62 melanoma, 89.5%. For the same compound, the growth in the assay on LOX IMVI melanoma is 84.5%; with SK-MEL-28 melanoma it was 89.2%.

As for `Brc1ccc(-n2cc(-c3nn[nH]n3)c(-c3cccs3)n2)cc1`, the growth was 107% in the assay with DU-145 prostate; 100% in the assay on K-562 leukemia; 93.7% in the assay with MALME-3M melanoma; 88.1% in the assay with MDA-MB-231 breast; 105% in the assay with RXF 393 renal; 100% with SF-268 CNS. In addition, the growth in the assay with SF-295 CNS is 95.3%; in the assay with SF-539 CNS it was 96%; with UACC-257 melanoma, 96.1%; in the assay on M14 melanoma it was 95.9%; in the assay with HCT-15 colon, 95.3%; in the assay on HT29 colon, 113%. For the same compound, the growth in the assay on SNB-75 CNS was 92.5%; in the assay with SNB-19 CNS it was 90.9%; in the assay with U251 CNS, 93%; in the assay on PC-3 prostate it was 98.9%; with SK-MEL-5 melanoma it was 101%; in the assay on UACC-62 melanoma, 92.7%. The growth in the assay on LOX IMVI melanoma was 101%; in the assay with SK-MEL-28 melanoma it was 103%.
